# Measurements as given in PubChem BioAssay AID504582 (Broad Institute, 2011).
# Among all 340,000 compounds or so, about 2,300 (0.68%) were called active. Many of the other results were omitted from the sample, so actives are more common in it than they were. Unmarked numbers belong to inactive results. Rule as the data show it: active = growth rescue above about 28% (passing the limit was not always enough); inconclusive = no clear call, values can overlap the other calls.
# Assay: rescue of yeast from PfHsp40 toxicity, primary screen, S. cerevisiae, ATP luminescence (AID 504582);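 also: yeast W303a lacking pdr1 and pdr3 grown in galactose medium; growth measured after three days at 30 °C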
# Conditions: S. cerevisiae expressing PfHsp40, growth rescue, at 12.5 µM, hits give high values
row,Compound,growth rescue
1,CCC(C(=O)OC)n1cnc2scc(-c3ccc(C)cc3)c2c1=O (stereo unspecified),49.2% (active)
2,Cc1ccc(CNC(=O)CC2Sc3ccccc3NC2=O)cc1 (stereo unspecified),0.304%
3,CSCc1cc(N2CCOCC2)nc(SCc2ccc(Cl)cc2Cl)n1,21.9%
4,COc1ccc2c(c1)C=CC1(O2)N(CCO)c2ccccc2C1(C)C (stereo unspecified),-0.159%
5,CC(C)(C)NC(=O)C(c1ccc(Cl)cc1)N(CCO)C(=O)c1snc(C(N)=O)c1N (stereo unspecified),-0.519%
6,CCOC(=O)c1ccc(N2C(=O)CC(N3CCN(C(=O)c4ccccc4)CC3)C2=O)cc1 (stereo unspecified),53.1% (active)
7,Cc1c(NC(=O)C(C)Oc2cccc(Cl)c2)c(=O)n(-c2ccccc2)n1C (stereo unspecified),0.003%
8,Cn1ncc(Br)c1C(=O)NC1CCCC1,-0.467%
9,CC(=O)Nc1ccc(S(=O)(=O)NCC(=O)OCC(=O)c2ccc[nH]2)cc1,-1.02%
10,Cc1ccccc1NC(=O)C1CCCN(C(=O)NCc2ccccc2)C1 (stereo unspecified),-1.16%
11,CCN(CC)c1ccc(/C=N/NC(=O)c2cnccn2)c(O)c1,77.4% (active)
12,O=C(COC(=O)c1ccc([N+](=O)[O-])o1)NC12CC3CC(CC(C3)C1)C2,364% (active)
13,CSc1nccc(NC(=O)c2ccc(C(C)(C)C)cc2)n1,733% (active)
14,O=C(CN1C(=O)C2C3C=CC(C3)C2C1=O)Nc1nc(-c2ccccn2)cs1 (stereo unspecified),-0.446%
15,Cc1c(C(=O)Nc2ccccn2)oc2ccc(Br)cc12,-0.794%
16,COC(=O)C1CCCCN1C(=O)c1ccc(OC2CCN(C(C)=O)CC2)c(OC)c1 (stereo unspecified),1.77%
17,COc1ccccc1/C=N/N1CCN(Cc2ccccc2Cl)CC1,-1.43%
18,COc1cccc(-n2c(SCC(=O)c3c[nH]c4ccccc34)nc3ccccc3c2=O)c1,-1.82%
19,COc1ccc(NS(=O)(=O)c2cc(NC(=O)c3ccc(S(=O)(=O)N(C)C)cc3)ccc2N2CCOCC2)cc1,0.23%
20,CCN(C(=O)C1CCCN(c2nc(-c3ccc(OC)cc3)no2)C1)c1ccc(OC)cc1 (stereo unspecified),61.7% (active)
21,COc1ccc(CNC(=O)COC(=O)C2=Cc3ccccc3OC2)cc1,0.075%
22,NC(=O)NC(=O)CSc1nc2cc([N+](=O)[O-])ccc2n1-c1cccc(C(F)(F)F)c1,0.555%

row,Compound,growth rescue
1,Cc1ccc(Cc2cncc(O)c2)cc1S(=O)(=O)O,-2.67%
2,CCNC(=O)N1CCCC(C(=O)c2ccc(-c3ccccc3)cc2)C1 (stereo unspecified),173% (active)
3,Cn1cncc1C#Cc1c(-c2ccsc2)sc2ccccc12,311% (active)
4,Nc1ccccc1SC(C[N+](=O)[O-])c1ccccc1 (stereo unspecified),33.7% (active)
5,Cc1ccc(OCC(=O)NNC(=S)NCc2ccccc2)cc1,-0.289%
6,O=c1oc2ccccc2cc1-c1csc(Nc2ccc(O)cc2)n1,77.4% (active)
7,CCCCCCCCn1c2c(c(=N)c3c1CCC3)CCCC2,-1.32%
8,COc1ccc(C(=O)Nc2cc(C)c(NC(=O)c3ccccc3OC)cn2)cc1,1.75%
9,Cc1ccc2c(c1)N(CC(=O)NCCCN1CCCCC1)C(=O)c1cccnc1O2,-0.596%
10,Cc1ccc2c(c1)C(c1ccccc1)N(C(=O)c1ccc(F)cc1)CC(=O)N2 (stereo unspecified),0.27%
11,O=C(NCCCN1CCCC1=O)c1ccc(S(=O)(=O)Nc2ccccc2)cc1,-0.823%
12,Cc1cc(N=Nc2ccc3ccccc3c2)ccc1O,91.3% (active)
13,CC1=C(C)CC(C(=O)NNC(=O)c2ccccc2O)C(C(=O)O)C1 (stereo unspecified),1.17%
14,COc1cccc(CNC(=O)CCC2CCCN(C(=O)c3cc(C)[nH]n3)C2)c1 (stereo unspecified),1.27%
15,CCC(O)CNc1nc(-n2nc(C)cc2C)nc2sc3c(c12)CC(C)(C)OC3 (stereo unspecified),0.423%
16,Cc1ccccc1C(=O)Nc1ccccc1NC(=O)c1ccccc1C,-1.3%
17,CCOc1ccccc1NC(=O)C1CCCN(S(=O)(=O)c2ccccc2)C1 (stereo unspecified),0.502%
18,Cn1c(CCc2ccccc2)nnc1SCC(N)=O,0.061%
19,O=C(NCC1COc2ccccc2O1)C1(c2ccccc2)CCCC1 (stereo unspecified),2.05%
20,O=C(CN1C(=O)NC2(CCCC2)C1=O)Nc1ccc(F)c(F)c1F,-0.549%
21,Cc1c(NS(=O)(=O)c2cc(C(=O)NCCc3ccc(F)cc3)cc(Cl)c2Cl)c(=O)n(-c2ccccc2)n1C,-0.709%
22,Cc1cc(C(=O)CC#N)c(C)n1CC(F)(F)F,0.147%

row,Compound,growth rescue
1,CCCc1nc2sc3c(c2c(=O)n1NC(=O)CCCl)CCCC3,-0.355%
2,COc1ccc(N2CCN(c3ccc([N+](=O)[O-])cc3Cl)CC2)cc1,-0.626%
3,CC1(C)CC(=O)c2c(n(S(=O)(=O)c3ccccc3)c3ccc(NS(=O)(=O)c4ccccc4)cc23)C1,-0.451%
4,COc1ccccc1NC(=S)N1CCN(C(c2ccccc2)c2ccccc2)CC1,-0.67%
5,Cc1nn(Cc2ccccc2Cl)c(C)c1NC(=O)Cn1nc([N+](=O)[O-])c(Cl)c1C,-0.0385%
6,O=C(CCc1nnc2ccc(NCCCN3CCCC3=O)nn12)NCc1ccccc1Cl,-0.483%
7,CC(C)(C)c1ccc(Oc2ccc(N)cc2)cc1,346% (active)
8,Cc1ccc2[nH]c(=O)c(CN(CCCN(C)C)C(=O)Nc3cccc(Cl)c3)cc2c1,-0.771%
9,COc1ccc(OC)c(NC(=O)c2ccc3c(c2)C(=O)N(c2ccc(OC(C)=O)cc2)C3=O)c1,-0.414%
10,CCOC(=O)N1CCN(C(=O)C(=O)Nc2sc3c(c2C#N)CC(C)(C)OC3)CC1,-1.13%
11,COc1ccccc1C(=O)NN1C(=O)C2C3C=CC(O3)C2C1=O (stereo unspecified),0.742%
12,CSCCC(NC(=O)COc1ccccc1)C(=O)OCCOc1ccc(F)cc1 (stereo unspecified),-0.578%
13,O=C(O)c1c(NC(=O)N2CCCC2)sc2c1CCCC2,232% (active)
14,O=C(Nc1ccc2ccccc2c1[N+](=O)[O-])c1ccccc1,0.461%
15,CCC1CCCCN1CCNC(=O)c1[nH]c(C)c(C(C)=O)c1C (stereo unspecified),-0.34%
16,COc1ccnc(Oc2ccccc2)c1-c1ncn[nH]1,-2.24%
17,O=C(CSc1nc(C2CC2)nc2ccccc12)Nc1ccc2c(c1)OCCO2,0.157%
18,CCCNC(=O)CCc1c(C)nc2c(c(C)nn2-c2ccc(C)cc2)c1C,1.12%
19,O=S(=O)(NCCc1ccccc1)c1ccccc1,-1.03%
20,CC(C)NC(=O)N1CCN(c2ccncc2S(=O)(=O)N2CCCCC2)CC1,-0.643%
21,CSc1ncccc1C(=O)NCc1ccccc1Cl,1.68%
22,O=C(COc1ccccc1[N+](=O)[O-])N/N=C/c1ccc[nH]1,-1%

row,Compound,growth rescue
1,Nc1cccnc1Sc1ccccc1,-0.346%
2,COc1ccc(/C=C(\C#N)c2c[nH]c3ccccc23)cc1,509% (active)
3,COc1cccc(/C=N/Nc2ncc(C(F)(F)F)cc2Cl)c1O,233% (active)
4,CCOc1ccc(-c2ccc(SCC(=O)N3CCOCC3)nn2)cc1,-0.865%
5,O=C(c1cn(-c2ccccc2)nc1-c1cccnc1)N1CCN(S(=O)(=O)c2ccccc2F)CC1,-0.533%
6,COc1ccc(C(=O)C2CCCN(C(=O)c3cc4nc(C)cc(C)n4n3)C2)cc1F (stereo unspecified),-1.21%
7,O=C1c2ccccc2C(=O)N1CCC#Cc1ccc2cc(C3(O)CCCCC3)oc(=O)c2c1,0.213%
8,COC(=O)C1(C)NC(c2ccccc2OC)C2C(=O)N(c3ccccc3)C(=O)C21 (stereo unspecified),-1.44%
9,O=S(=O)(NC1CCCCC1N1CCCCC1)c1ccc(Cl)cc1 (stereo unspecified),1.55%
10,Cc1cc(C(=O)CCC(=O)NNC(=O)c2ccccc2O)c(C)s1,-0.863%
11,O=C(NNC(=S)NC(=O)c1cn(-c2ccccc2)nc1-c1ccccc1)c1ccncc1,117% (active)
12,CN1CCN(c2nc(Nc3ccc(O)cc3)nc3ccccc23)CC1,-0.529%
13,CC(=O)N1N=C(c2ccncc2)OC1(Cc1ccccc1)Cc1ccccc1,-0.493%
14,COc1ccc(CCNS(=O)(=O)c2cccc3cccnc23)cc1OC,0.122%
15,O=C(/C=C/c1ccccc1[N+](=O)[O-])OCC(=O)N1CCCC1,48.9% (active)
16,Cc1cc(C)cc(N)c1,-0.449%
17,Cc1ccc(N2C(=O)C3N=NN(CC(=O)N4N=C(c5cccc6ccccc56)CC4c4ccccc4)C3C2=O)cc1 (stereo unspecified),-1.11%
18,O=C(NCCC1=CCCCC1)c1ccc(Cl)c([N+](=O)[O-])c1,34.2% (active)
19,O=C(CSc1ccc(-c2ccccn2)nn1)Nc1ccccc1,379% (active)
20,CCn1cnc2scc(-c3ccc(C)c(C)c3)c2c1=O,1.65%
